High-throughput results: PubChem, National Center for Advancing Translational Sciences (NCATS)
Only a selection was taken, and hits are over-represented in it overall.
Imprint erasure: inducers of genomic imprint erasure in mouse ES cells. Potency, µM (top dose mostly 60.7 µM), for inactives: top-dose activity change, positive = activation, actives largely listed as activators. hit rate 0.02% among 110,000. mouse ES Peg3-LacZ reporter, beta-gal luminescence, 40 h. AID 1948; note: potency is the fitted concentration of half-maximal effect
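Each well holds 300 Peg3LacZ-Neo (maternal) female ES cells incubated 40 h at 37C, 5% CO2. LacZ is measured by BetaGlo luminescence, with AC50 and maximum efficacy derived from dose-response curves.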
ERK AVP inh: vasopressin-driven ERK pathway inhibition; Potency, µM (series often up to 57.5 µM), inactives show top-dose activity, negative = inhibition, usual class: inhibitors; AID 995; HEK293-V1b, vasopressin-stimulated pERK AlphaScreen; hit rate 0.99% among 72,000; note: potency is the fitted concentration of half-maximal effect; % is set by controls: 0 for no effect and ±100 for the full control effect; nearly all actives have a fitted effect of over 55% in size
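Overnight-seeded V1b-HEK293 cells in 1% FBS got compound, then vasopressin (25 nM final, 5 min, 37C), then lysis buffer. AlphaScreen detection of phospho-ERK; activity normalized to basal and full-stimulation controls.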
UbGFP stabilizer: inhibits proteasome, raising ubiquitin-GFP reporter fluorescence; Ubiquitin-GFP reporter cells, proteasome inhibition, GFP fluorescence; response scale: untreated = 0%, 10 µM MG-132 = 100%; Potency, µM (series often up to 45.9 µM), for the others: at the highest dose activation (GFP accumulation), usual class: activators; 67,000 tested, under 10 active; AID 526; active = well fitted activation curve with a large enough effect, not every such curve was filed as active; inconclusive = small, poorly fitted or top-dose-only effect, or another doubt; inactive = no such curve, though single readings can be large or run the other way; note: potency is the fitted concentration of half-maximal effect
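U2OS Ub(G76V)-GFP reporter; O/N plating, 0.5% FBS; cpd 46 uM–2.9 nM, 4 h, 37 °C; GFP+ cell count, 488/515 nm; norm. to basal vs 10 uM MG-132; CRC fit.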
GFP derepression: epigenetic GFP locus derepression in mouse cells. hit rate 0.09% among 68,000. mouse C127i GFP locus derepression, cytometry, 30 h. Potency, µM (series often up to 46.1 µM), inactives show at the top dose GFP derepression (activation); note: % of control where 0% means no effect
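Derepression screen: silenced CMV-GFP reporter in murine C127i cells, 30 h compound incubation at 37 C, washed cells imaged by laser-scanning cytometer to enumerate GFP-expressing objects of 20 to 120 um.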
HBB splicing: modulators of hemoglobin beta chain splicing; HBB splicing reporter cell assay, activation; EGFP reporter with mutant IVS2-654 intron; response scale: normalised to 500 nM splice-correcting PNA; Potency, µM (titrated, usually from 46.1 µM), without a hit: top-dose activation, most hits filed as activators; hit rate 0.06% among 65,000; note: potency is the fitted concentration of half-maximal effect; 0% is about no effect
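Compounds were applied for 2 days to HeLa EGFP-654 cells, 500/well in Optimem with 2% FCS. The reporter's EGFP is disrupted by mis-splicing of beta-globin intron IVS2-654. Readout: summed well GFP fluorescence from 488 nm laser scanning; reference was 500 nM antisense […] 654 PNA.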
* marks the source's active call; other numbers are inactive results; ? = inconclusive; / = no result given; [ ] = dose if it differs, or a comment. Unless noted, calls come from the whole dose curve; as a rule, active = well fitted curve in the direction sought with a large enough effect; inconclusive = small, poorly fitted or top-dose-only effect, or another doubt; inactive = no such curve, though single readings can be large; an effect the other way counts as inactive or inconclusive.

SMILES	Imprint erasure	ERK AVP inh	UbGFP stabilizer	GFP derepression	HBB splicing
Cc1csc(NC(=O)c2sc3nc(-c4cccs4)ccc3c2N)n1	-26%	-1%	0%	18%	16µM*
O=S(=O)(NCCc1csc2nc(-c3ccccc3)nn12)c1ccc(Cl)s1	-7%[10.9 µM]	/	/	/	/
COc1ccc(CC(=O)Nc2cccc(-c3nnc(-c4ccccc4)o3)c2)cc1OC	-35%	5µM*	-2%	-3%	-1%
CCOC(=O)c1[nH]c(C)c(C(=O)c2cc(F)ccc2F)c1C	-33%	20µM*	-6%	6%	-2%
Cc1ccc(OCc2nnc(SCc3nc4ccccc4[nH]3)n2Cc2ccco2)cc1	-6%	32µM*	/	-2%	4%[0.369 µM]
Cc1nc(Nc2ccncc2)c2oc3ccccc3c2n1	-23%	-21%	2%	3%	-2%[57.5 µM]
CC(C)(C)NC(=O)NC(=O)COC(=O)C1CC(=O)N(Cc2ccccc2)C1 (centres undefined)	2%	?	-1%	-3%	-2%
CCNc1nc(NCC)nc(-n2nc(C)cc2C)n1	-12%	-14%	9%	?	0%
COc1ccc2nc3c(cc2c1)Cc1ccccc1-3	-96%	32µM*	/	/	2%
CC1CCCC(NS(=O)(=O)c2ccc3c(c2)OCCO3)C1C (centres undefined)	-13%	27%	0%	-2%	0%
CCC1SC(=NC(=O)c2ccc(Cl)c(Cl)c2)NC1=O (centres undefined)	-71%	47%	-9%[9.17 µM]	-2%	-3%[0.0738 µM]
COC(=O)c1ccc(NC(=O)C2CCCN2S(=O)(=O)c2ccc(OC)cc2)cc1 (centres undefined)	-13%	-28%	14%	-2%	1%
Nc1nc(Cl)nc2c1ncn2[C@@H]1O[C@@H](CO)[C@@H](O)[C@H]1O	/	13µM*	0%	-2%	0%
Cc1ccc(C)c(CSc2nc3ccncc3n2Cc2nc(-c3ccccc3Cl)oc2C)c1	-8%[10.9 µM]	/	/	/	/
CC(=O)c1c(C)[nH]c(C(=O)OCc2nnc(-c3ccccc3)o2)c1C	-12%	25µM*	1%	5%	0%[57.5 µM]
Cc1cc(C)n(-c2ccc(C(=O)Nc3ccccn3)cc2)n1	-67%	-13%	/	-2%	0%[0.369 µM]
COc1ccccc1N1CCN(C(=O)c2ccc3nc(-c4ccco4)c(-c4ccco4)nc3c2)CC1	-14%	16µM*	-1%	0%	1%[57.5 µM]
Cc1nc(-c2ccc(S(=O)(=O)Nc3ccc(Cl)c(C(F)(F)F)c3)cc2)co1	6%[10.9 µM]	/	/	/	/
Cc1noc(C)c1-c1ccc2ncnc(NCc3cccnc3)c2c1	-1%	-1%	0%	0%[9.22 µM]	-1%
CCOCCCNC(=O)c1cccs1	-1%	-4%	-5%[9.17 µM]	3%	-2%[0.0738 µM]
CCCCCCSC1=C(C#N)C(c2ccc(O)cc2)CC(=O)N1 (centres undefined)	-11%	16µM*	-2%	2%	/
N#CC1=C(N)Oc2n[nH]c(-c3ccncc3)c2C1c1ccsc1 (centres undefined)	3%	10µM*	1%	-2%	5%[1.84 µM]
COc1ccc2c(c1)c(=O)oc1cc(OCC(=O)N3CCC(C)CC3)ccc12	-4%	?	8%	0%	0%
Cc1onc(-c2ccccc2Cl)c1C(=O)N1CCN(c2ccccc2)CC1	-16%	-18%	2%	0%	0%
N/C(CSc1nc(-c2ccccc2)c(-c2ccccc2)o1)=N\O	-16%	32µM*	1%	-2%	-1%
SMILES	Imprint erasure	ERK AVP inh	UbGFP stabilizer	GFP derepression	HBB splicing
O=C(O)CCCNc1cc(N2CCN(C3CCCCC3)CC2)c2noc3c2c1C(=O)c1ccccc1-3	3%[10.9 µM]	/	/	/	/
CC(C)Cn1c(N)c(C(=O)COC(=O)c2ccc3c(c2)OCCO3)c(=O)n(C)c1=O	-18%	-4%	1%	-2%	0%[57.5 µM]
Cn1c(C(=O)Nc2ccc3c(c2)OCO3)cc2c(=O)n(C)c3ccccc3c21	-13%	?	0%	/	0%
C/C(Cl)=C\Cn1c(N2CCCC2)nc2c1c(=O)[nH]c(=O)n2C	-7%	25µM*	4%	-5%	3%
Cc1cc(-n2c(C)cc(C(=O)CSc3ncnc4ccccc34)c2C)no1	-23%	20µM*	-11%	0%	-1%[1.84 µM]
Cc1ccc(N2C(=O)CS(=O)(=O)C23C(=O)Nc2ccccc23)cc1C (centres undefined)	11%[10.9 µM]	/	/	/	/
CN(C)c1nc(-c2cccc(C#N)c2)nc2ccccc12	-16%	-1%	8%	3%[9.22 µM]	-1%
CC(=O)c1ccc(N2CCN(C(=O)COc3ccc(F)cc3)CC2)c(F)c1	-20%	-25%	0%	4%	-1%
